Active and inactive are the calls of the source.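 The calls were made as follows, unless noted: active = compound raises GLP1 secretion from the human gut endocrine cells, with no numeric limit stated; inactive = the rest.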

The values that follow come from PubChem BioAssay.

A short description of assay [1]: stimulators of nuclear beta-catenin in C2C12, primary screen, imaging, WNT3A-conditioned medium, mouse C2C12, NPC library (AID 1117326; in the data active = nuclear beta-catenin stimulation mostly above about 4.2%, no sharp cut-off; inactive = mostly below about 10%; also: reference of the scale not given here). The conditions noted are these: stronger effect = higher value.
Assay [2] can be described thus: stimulators of insulin release from INS-1E, primary screen, cell-based, 5 mM glucose, NPC library (AID 1117329;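 active = compound raises insulin release from rat beta cells at 5 mM glucose, no numeric limit stated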; also: reference of the scale not given here). The conditions noted are these: rat INS-1E insulin secretion, at 10 µM, stronger effect = higher value.
Assay [3] can be described thus: growth inhibition of GSK3B-pretreated HCT116 cells – cell-based, CellTiter-Glo, 0.2 to 20 µM (AID 1117336;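 active = compounds lowering colon cancer cell viability after pretreatment blocking the GSK3B kinase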). To be noted: HCT116 viability after GSK3B inhibitor, at 20 µM, stronger effect = higher value. Background: In ATP-based viability assays light output follows the ATP content of the culture.
Assay [4] in a line: inhibition of endothelial tube formation, primary screen, imaging, VEGF stimulated, CD31 staining, tube area, NPC library (AID 1117340;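 active = compound that reduces growth-factor-driven endothelial tube area in a mixed cell culture, no cutoff stated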). To be noted: VEGF-stimulated ADSC/ECFC co-culture, at 10 µM, stronger effect = higher value.
The nature of assay [5]: glucagon-like peptide 1 release enhancers, primary assay, NCI-H716 cell line, NPC library (AID 1117341). Also: reference of the scale not given here. To be noted: NCI-H716 cells, at 10 µM, stronger effect = higher value.
Assay [6] can be described thus: HCT116 colon cancer cell growth inhibition, primary screen, CellTiter-Glo luminescence, NPC library (AID 1117342;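 active = compounds that lower survival of HCT116 colon cancer cells in the luminescence readout, no numeric limit stated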). To be noted: at 20 µM (top of the series).
A short description of assay [7]: CellTiter-Glo luminescent readout of SW480 viability loss, NPC library primary (AID 1117343;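 active = compounds that lower viability of the colon cancer cells in the luminescence readout, with no numeric limit stated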). The conditions noted are these: CellTiter-Glo luminescence; at 20 µM (top of the series).
Assay [8] is described as follows: decreased DLD-1 cellular survival, CellTiter-Glo luminescent readout, NPC compound collection, primary HTS (AID 1117346;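 active = compounds that lower survival of DLD-1 colon cancer cells in the luminescence readout, no cutoff given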). The conditions noted are these: DLD-1 viability, CellTiter-Glo luminescence; at 20 µM (top of the series).

`CCOCCOC(=O)/C=C/c1ccc(OC)cc1`: the nuclear beta-catenin stimulation in assay [1] (at 10 µM) is 1.4% (inactive); in assay [1] (stimulation, at 2 µM), 1%. Also, the insulin secretion stimulation in assay [2] was -1.7% (inactive). Also, the viability decrease in assay [3] is -11.8% (inactive). Besides, the tube area decrease in assay [4] is 18.9% (inactive). In assay [5], the GLP1 secretion stimulation is -4% (inactive). Further, the inhibition of viability in assay [6] is -4.53% (inactive). Moreover, the viability decrease (inhibition) is 17.1% (inactive) in assay [7] and 9.7% (inactive) in assay [8].
Consider `C[N+]1(CC2COC(c3ccccc3)(c3ccccc3)O2)CCCCC1` (stereo unspecified), for which the nuclear beta-catenin stimulation in assay [1] (at 10 µM) is 1.5% (inactive); in assay [1] (stimulation, at 2 µM) it was -0.6%. Moreover, the insulin secretion stimulation in assay [2] is 6.4% (inactive). In addition, the viability decrease in assay [3] was 7.4% (inactive). Also, in assay [4], the tube area decrease was -12.8% (inactive). Also, in assay [5], the GLP1 secretion stimulation was 0.7% (inactive). Also, the inhibition of viability in assay [6] was 23.2% (inactive). Besides, the figures for the viability decrease (inhibition) in assay [7] and in assay [8] were 10.8% (inactive) and 0.5% (inactive), respectively.
As for `O=C(O)c1ccccc1Nc1cc(Cl)ccc1C(=O)O`, the nuclear beta-catenin stimulation in assay [1] (at 10 µM) was 2% (inactive); in assay [1] (stimulation, at 2 µM), -1.8%. Moreover, the insulin secretion stimulation in assay [2] was 0.5% (inactive). Moreover, the viability decrease in assay [3] was 2.4% (inactive). Also, the tube area decrease in assay [4] is -18.4% (inactive). Further, the GLP1 secretion stimulation in assay [5] is 0.1% (inactive). In addition, the inhibition of viability in assay [6] is -1.2% (inactive). The viability decrease (inhibition) is -23.2% (inactive) in assay [7] and -18.7% (inactive) in assay [8].
`C[C@@H]1C[C@H]2[C@@H]3CCC4=CC(=O)C=C[C@]4(C)[C@@]3(F)[C@@H](O)C[C@]2(C)[C@@]1(O)C(=O)COC(=O)c1ccncc1`: the nuclear beta-catenin stimulation in assay [1] (at 10 µM) was 2.8% (inactive); in assay [1] (stimulation, at 2 µM), 2.8%. In addition, the insulin secretion stimulation in assay [2] is -1% (inactive). Further, in assay [3], the viability decrease is -41.3% (inactive). In addition, in assay [4], the tube area decrease was -2.4% (inactive). In assay [5], the GLP1 secretion stimulation is -1.9% (inactive). Moreover, in assay [6], the inhibition of viability was -4.43% (inactive). For the same molecule, the viability decrease (inhibition) in assay [7] is 5.8% (inactive); in assay [8], -18.6% (inactive).
Take `O=C(O)CC(O)C(=O)O` (stereo unspecified): the nuclear beta-catenin stimulation in assay [1] (at 10 µM) was 6% (inactive); in assay [1] (stimulation, at 2 µM), 0%. For the same molecule, the insulin secretion stimulation in assay [2] is -0.5% (inactive). In addition, in assay [3], the viability decrease was -6% (inactive). For the same molecule, the tube area decrease in assay [4] was 1.8% (inactive). Moreover, the GLP1 secretion stimulation in assay [5] is 1.3% (inactive). Moreover, the inhibition of viability in assay [6] is -8.5% (inactive). Further, the figures for the viability decrease (inhibition) in assay [7] and in assay [8] were 13.3% (inactive) and -7.65% (inactive), respectively.
In the case of `CN1CCN(C(=O)C2CCCCC2)CC1`, the nuclear beta-catenin stimulation is 0% (inactive) in assay [1] (at 10 µM) and -0.3% in assay [1] (stimulation, at 2 µM). Besides, in assay [2], the insulin secretion stimulation is 4.2% (inactive). Further, in assay [3], the viability decrease was -2.7% (inactive). Moreover, the tube area decrease in assay [4] was -5.2% (inactive). Moreover, the GLP1 secretion stimulation in assay [5] is 5.1% (inactive). Further, the inhibition of viability in assay [6] was 12% (inactive). For the same molecule, the viability decrease (inhibition) in assay [7] is 28.1% (inactive); in assay [8], 11.9% (inactive).
Turning to `Oc1cccc(O)c1O`, the nuclear beta-catenin stimulation in assay [1] (at 10 µM) is 5% (inactive); in assay [1] (stimulation, at 2 µM), 2.5%. Moreover, the insulin secretion stimulation in assay [2] is 2.5% (inactive). Besides, the viability decrease in assay [3] is 68.9% (active). Also, the tube area decrease in assay [4] was 24.9% (inactive). For the same molecule, in assay [5], the GLP1 secretion stimulation is -1% (inactive). The inhibition of viability in assay [6] was 45.7% (inactive). Further, the viability decrease (inhibition) is 101% (active) in assay [7] and 17.2% (inactive) in assay [8].
For the molecule `COc1ccc(C(C#N)C(C)C)cc1OC` (stereo unspecified), the nuclear beta-catenin stimulation in assay [1] (at 10 µM) is -1.8% (inactive); in assay [1] (stimulation, at 2 µM), 0.3%. Besides, the insulin secretion stimulation in assay [2] is 2.2% (inactive). The viability decrease in assay [3] is -24.5% (inactive). For the same molecule, the tube area decrease in assay [4] was 9.3% (inactive). In addition, the GLP1 secretion stimulation in assay [5] was -3.4% (inactive). Also, the inhibition of viability in assay [6] is 13.4% (inactive). The viability decrease (inhibition) in assay [7] was -4.7% (active); in assay [8], -19.9% (inactive).
For the molecule `O=[N+]([O-])c1ccc(/C=N\O)o1`, the nuclear beta-catenin stimulation is 2% (inactive) in assay [1] (at 10 µM) and 0.4% in assay [1] (stimulation, at 2 µM). Further, the insulin secretion stimulation in assay [2] was -3.1% (inactive). In addition, the viability decrease in assay [3] is 35.1% (inactive). For the same molecule, the tube area decrease in assay [4] was -16.1% (inactive). The GLP1 secretion stimulation in assay [5] was 4% (inactive). Moreover, in assay [6], the inhibition of viability was 8.8% (inactive). Moreover, the viability decrease (inhibition) was 53.4% (active) in assay [7] and 4.47% (inactive) in assay [8].
For `Cc1cc2nc3c(=O)[nH]c(=O)nc-3n(C[C@H](O)[C@H](O)[C@H](O)COP(=O)(O)OP(=O)(O)OC[C@H]3O[C@@H](n4cnc5c(N)ncnc54)[C@H](O)[C@H]3O)c2cc1C`, the nuclear beta-catenin stimulation in assay [1] (at 10 µM) is -2.2% (inactive); in assay [1] (stimulation, at 2 µM), 0.2%. In addition, the insulin secretion stimulation in assay [2] is 5.5% (inactive). The viability decrease in assay [3] was -3.6% (inactive). For the same molecule, the tube area decrease in assay [4] was -2.4% (inactive). Moreover, in assay [5], the GLP1 secretion stimulation is -3.7% (inactive). Besides, the inhibition of viability in assay [6] was -18.9% (inactive). Moreover, the viability decrease (inhibition) in assay [7] was 16.1% (inactive); in assay [8] it was -48.9% (inactive).
Regarding `CC[C@@]1(c2ccccc2)NC(=O)N(C)C1=O`, the nuclear beta-catenin stimulation in assay [1] (at 10 µM) is 0.1% (inactive); in assay [1] (stimulation, at 2 µM) it was 0.6%. Further, the insulin secretion stimulation in assay [2] is -0.2% (inactive). In addition, the viability decrease in assay [3] was 2.35% (inactive). Further, in assay [4], the tube area decrease was 0.1% (inactive). In addition, the GLP1 secretion stimulation in assay [5] is -0.6% (inactive). For the same molecule, in assay [6], the inhibition of viability was -10.2% (inactive). Also, the viability decrease (inhibition) was 11.6% (inactive) in assay [7] and -9.4% (inactive) in assay [8].
As for `Nc1ncnc2c1ncn2Cc1c(F)cccc1Cl`, the nuclear beta-catenin stimulation was -0.7% (inactive) in assay [1] (at 10 µM) and -2.1% in assay [1] (stimulation, at 2 µM). In assay [2], the insulin secretion stimulation is 4.3% (inactive). Further, the viability decrease in assay [3] was -7.4% (inactive). In addition, in assay [4], the tube area decrease is -5% (inactive). Further, the GLP1 secretion stimulation in assay [5] was 1.9% (inactive). Further, in assay [6], the inhibition of viability was 9.7% (inactive). The viability decrease (inhibition) in assay [7] is -2.4% (inactive); in assay [8] it was -2% (inactive).
Take `CC(=O)OC(C)OC(=O)C(C)c1ccc(-c2ccccc2)c(F)c1` (stereo unspecified): the nuclear beta-catenin stimulation is 3.1% (inactive) in assay [1] (at 10 µM) and 0.3% in assay [1] (stimulation, at 2 µM). Moreover, in assay [2], the insulin secretion stimulation was 0.5% (inactive). The viability decrease in assay [3] was -2.95% (inactive). Further, the tube area decrease in assay [4] was -36.8% (inactive). Besides, the GLP1 secretion stimulation in assay [5] is -1.1% (inactive). Besides, the inhibition of viability in assay [6] was 8.9% (inactive). The values for the viability decrease (inhibition) in assay [7] and in assay [8] were 4.6% (inactive) and -3.05% (inactive), respectively.
In the case of `CCN(CC)c1ccc(C(=C2C=CC(=[N+](CC)CC)C=C2)c2cc(S(=O)(=O)O)ccc2S(=O)(=O)[O-])cc1`, the nuclear beta-catenin stimulation in assay [1] (at 10 µM) was 0.8% (inactive); in assay [1] (stimulation, at 2 µM), 4.4%. Moreover, the insulin secretion stimulation in assay [2] was 1.5% (inactive). The viability decrease in assay [3] was 1.1% (inactive). Moreover, the tube area decrease in assay [4] is 10.6% (inactive). Besides, the GLP1 secretion stimulation in assay [5] was -12.8% (inactive). Besides, in assay [6], the inhibition of viability was 20.3% (inactive). The results for the viability decrease (inhibition) in assay [7] and in assay [8] were 52.8% (active) and 13% (inactive), respectively.
